Assay [1] can be described thus: ATG_CRE_CIS: Attagene CIS-FACTORIAL HepG2 Assay for human cAMP Responsive Element (CRE) binding protein 3 (AID 2282926). The following applies: HepG2 CRE cis-reporter, Attagene multiplexed mRNA; actives raise or lower the signal. Summed up:
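Capillary electrophoresis of 6-FAM-labelled, HpaI-digested PCR products quantified reporter transcripts. These came from HepG2 transiently transfected with cis-element reporters and exposed to test chemicals for 24 hours, with DMSO defining baseline activity.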

In assay [2] the target is CCAAT/enhancer-binding protein beta (Homo sapiens) (UniProt P17676). Briefly: ATG_C_EBP_CIS: Attagene CIS-FACTORIAL HepG2 Assay for human CCAAT/Enhancer Binding Protein (C/EBP) beta (AID 2282927). The following applies: HepG2 Attagene cis-factorial transcription factor reporter; actives raise or lower the signal. Summed up:
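HepG2 transiently transfected with multiplexed reporter units under cis-regulatory promoters reporting endogenous C/EBPb activity. After 24 h exposure, reporter mRNA assayed by RT-PCR, fluorescent labelling, HpaI digestion and capillary electrophoresis; bidirectional fitting versus DMSO.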

Assay [3] is described as follows: ATG_CMV_CIS: Attagene CIS-FACTORIAL HepG2 Assay for human CMV (Internal Marker) (AID 2282928).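 Note: endpoint acts as a background internal control marker rather than a target.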 The following applies: HepG2 CMV promoter reporter, transcription factor profiling; actives raise or lower the signal. Summed up: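 24 h chemical treatment, HepG2 with transient multi-reporter transfection; RNA → oligo(dT) RT → PCR → 6-FAM extension → HpaI digest → CE fluorescence. Bidirectional fit, DMSO negative control.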

The nature of assay [4]: ATG_DR4_LXR_CIS: Attagene CIS-FACTORIAL HepG2 Assay for human Liver X Receptor (LXR), DR4 submotif (AID 2282929). The following applies: HepG2 Attagene DR4 cis-reporter, mRNA transcription; actives raise or lower the signal. Summed up: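 Transiently transfected HepG2 liver cells; cis-regulated reporters; 24 h dosing. RT-PCR plus CE read-out of reporter mRNA. DMSO baseline, bidirectional curve fitting.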

Assay [5] concerns the target Aryl hydrocarbon receptor (Homo sapiens) (UniProt P35869). Kind of assay: ATG_Ahr_CIS: Attagene CIS-FACTORIAL HepG2 Assay for human Aryl Hydrocarbon Receptor (Ahr) (AID 2282930). The following applies: HepG2 AhR cis-factorial reporter transcription; actives raise or lower the signal. An outline of the steps:
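HepG2 cells transiently transfected with cis-element-driven multiplexed reporter units; endogenous AhR activity read as reporter mRNA 24 h after dosing, via RT-PCR, 6-FAM labelling, HpaI digestion and capillary electrophoresis. Bidirectional fit relative to DMSO.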

A short description of assay [6]: ATG_AP_1_CIS: Attagene CIS-FACTORIAL HepG2 Assay for human Activator Protein 1 (AP-1) (AID 2282931). The following applies: HepG2 Attagene cis-factorial AP-1 reporter mRNA; actives raise or lower the signal. An outline of the steps:
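We transfected HepG2 cells transiently with a set of cis-regulated reporter transcription units, dosed them for 24 h, and quantified reporter mRNA via RT-PCR and capillary electrophoresis, scoring gain or loss of signal relative to DMSO.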

Assay [7] can be described thus: ATG_BRE_CIS: Attagene CIS-FACTORIAL HepG2 Assay for human Bone Morphogenetic Protein (BMP) Response Element (BRE) (AID 2282933). The following applies: HepG2 BMP response element reporter, Attagene transcription factor profiling; actives raise or lower the signal. Summed up: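 Endogenous transcription factor activity at a BMP response element was monitored in transfected HepG2 cells 24 h after dosing. Fluorescent RT-PCR products were resolved by capillary electrophoresis, and activity was fitted in both directions versus DMSO.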

Assay [8] has as its target Retinoic acid receptor alpha (Homo sapiens) (UniProt P10276). Kind of assay: ATG_DR5_RAR_CIS: Attagene CIS-FACTORIAL HepG2 Assay for human Retinoic Acid Receptor Alpha (RARE), DR5 submotif (AID 2282934). The following applies: HepG2 Attagene cis-factorial RARE DR5 reporter, mRNA; actives raise or lower the signal. An outline of the steps:
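HepG2 cells transiently transfected with multiplexed reporter units; DR5 cis-element drives reporter through endogenous transcription factors. After 24 h dosing, reporter mRNA quantified by RT-PCR, fluorescent labeling, HpaI digestion and capillary electrophoresis; bidirectional fitting versus DMSO.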

The target in assay [9] is Transcription factor E2F1 (Homo sapiens) (UniProt Q01094). Briefly: ATG_E2F_CIS: Attagene CIS-FACTORIAL HepG2 Assay for human E2F Transcription Factor 1 (AID 2282935). The following applies: HepG2 Attagene cis-reporter, E2F reporter RNA transcripts; actives raise or lower the signal. Summed up:
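Transient MRTU transfection of HepG2; 24 h compound exposure; RNA → oligo(dT) RT → PCR → FAM label → HpaI cut → CE fluorescence. Gain/loss of signal fit against DMSO.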

A short description of assay [10]: ATG_E_Box_CIS: Attagene CIS-FACTORIAL HepG2 Assay for human Enhancer Box (E-box) (AID 2282936). The following applies: HepG2 E-box cis-reporter transcription, actives raise or lower the signal. An outline of the steps: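 Transiently transfected HepG2, endogenous TF-driven reporters, 24 h dosing. Readout: RT-PCR plus capillary electrophoresis of fluorescent reporter fragments. Gain or loss of signal fitted bidirectionally against DMSO baseline.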

A short description of assay [11]: ATG_M_61_CIS: Attagene CIS-FACTORIAL HepG2 Assay for M61 Transcription Factor (Internal Marker) (AID 2282937). The following applies: HepG2 Attagene CIS-FACTORIAL M61 internal marker reporter; actives raise or lower the signal. Summed up:
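Multiplexed reporter mRNA assay, HepG2 human hepatoma cells, 24 h treatment. Signal: FAM-labelled, HpaI-digested RT-PCR fragments by CE. Fit: bidirectional, baseline DMSO.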

The nature of assay [12]: ATG_EGR_CIS: Attagene CIS-FACTORIAL HepG2 Assay for human Early Growth Response 1 (EGR1) (AID 2282938). The following applies: HepG2 Attagene CIS-FACTORIAL EGR reporter mRNA; actives raise or lower the signal. An outline of the steps: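 Multiplexed cis-reporter system in human hepatoma HepG2 cells, transiently transfected. Cells are dosed for 24 h; reporter transcripts are amplified, fluorescently tagged and sized by capillary electrophoresis, with DMSO as negative control.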

Assay [13] in a line: ATG_M_19_CIS: Attagene CIS-FACTORIAL HepG2 Assay for M19 Transcription Factor (Internal Marker) (AID 2282939). The following applies: HepG2 Attagene CIS-FACTORIAL M19 internal marker reporter; actives raise or lower the signal. An outline of the steps: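 Background-control endpoint from a multiplexed HepG2 reporter panel. Cells carrying cis-regulated reporter constructs are treated 24 h, then reporter transcripts are amplified, fluorescently labelled and sized by capillary electrophoresis. DMSO defines baseline.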

The nature of assay [14]: ATG_ERE_CIS: Attagene CIS-FACTORIAL HepG2 Assay for Estrogen Response Element (ERE) (AID 2282940). The following applies: HepG2 ERE cis-reporter, Attagene RNA transcript; actives raise or lower the signal. An outline of the steps: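 Cells used were human hepatoma HepG2, transfected with multiple reporter transcription units under cis-regulatory promoters. Reporter mRNA, read 24 h post-dosing via fluorescent RT-PCR products on capillary electrophoresis, was fitted bidirectionally relative to DMSO.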

Assay [15] in a line: ATG_Ets_CIS: Attagene CIS-FACTORIAL HepG2 Assay for human Erythroblast Transformation Specific (ETS) (AID 2282941). The following applies: HepG2 ETS cis-reporter transcription, actives raise or lower the signal. Summed up: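 Cis-regulated reporter mRNA induction in HepG2 (transient transfection), 24 h exposure, RT-PCR plus capillary electrophoresis detection; DMSO serves as negative control and baseline.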

Assay [16] addresses Hepatocyte nuclear factor 3-beta (Homo sapiens) (UniProt Q9Y261). Briefly: ATG_FoxA2_CIS: Attagene CIS-FACTORIAL HepG2 Assay for human Forkhead box A2 (FOXA2) (AID 2282942). The following applies: HepG2 cis-reporter transcription factor activity, 24 h; actives raise or lower the signal. An outline of the steps:
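Multiplexed cis-element reporter assay in transiently transfected HepG2. Twenty-four hours post-dosing, RNA was reverse-transcribed, amplified, FAM-labelled, HpaI-digested and separated by CE. Activity gain or loss relative to DMSO.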

Assay [17] can be described thus: ATG_FoxO_CIS: Attagene CIS-FACTORIAL HepG2 Assay for human Forkhead box O (FoxO) (AID 2282943). The following applies: HepG2 Attagene cis-reporter, FoxO element, mRNA; actives raise or lower the signal. Summed up: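 HepG2 cells transiently transfected with cis-element-driven reporter units report endogenous FoxO activity. After 24 h chemical exposure, reporter mRNA quantified by RT-PCR, fluorescent labeling, HpaI digestion and capillary electrophoresis; bidirectional fit versus DMSO.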

Assay [18] can be described thus: ATG_GATA_CIS: Attagene CIS-FACTORIAL HepG2 Assay for human GATA Binding Protein (AID 2282944). The following applies: HepG2 GATA cis-element reporter, Attagene multiplex mRNA; actives raise or lower the signal. An outline of the steps:
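Endogenous transcription factor activity was captured through cis-promoter-driven reporters in transfected HepG2 cells. After 24 h exposure, reporter transcripts were quantified by RT-PCR with fluorescent capillary electrophoresis, and responses fitted both directions against DMSO.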

The nature of assay [19]: ATG_GLI_CIS: Attagene CIS-FACTORIAL HepG2 Assay for human Zinc Finger Protein GLI1 (AID 2282945). The following applies: HepG2, Attagene cis-factorial reporter mRNA, GLI element; actives raise or lower the signal. An outline of the steps:
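Transiently transfected HepG2 cells report endogenous transcription factor activity via cis-element-driven reporter units. After 24 h compound exposure, reporter mRNA was measured by RT-PCR with capillary electrophoresis; bidirectional fitting against DMSO baseline.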

The nature of assay [20]: ATG_AP_2_CIS: Attagene CIS-FACTORIAL HepG2 Assay for human Activator Protein 2 (AP-2) (AID 2282932). The following applies: HepG2 AP-2 cis-reporter, Attagene transcription factor profiling; actives raise or lower the signal. An outline of the steps: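 Read-out: fluorescent reporter mRNA via RT-PCR and capillary electrophoresis, 24 h post-dose in transiently transfected HepG2. Endogenous factors drive cis-promoter reporters; gain or loss of signal fitted bidirectionally against DMSO.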

Calls of active or inactive are those of the source. Rule for the calls: active = hit-call score of the fitted dose curve at least 0.9, where 1 is the maximum; inactive = score below 0.9.

Sequence of Hepatocyte nuclear factor 3-beta (Homo sapiens) (Q9Y261 whole entry, looked up): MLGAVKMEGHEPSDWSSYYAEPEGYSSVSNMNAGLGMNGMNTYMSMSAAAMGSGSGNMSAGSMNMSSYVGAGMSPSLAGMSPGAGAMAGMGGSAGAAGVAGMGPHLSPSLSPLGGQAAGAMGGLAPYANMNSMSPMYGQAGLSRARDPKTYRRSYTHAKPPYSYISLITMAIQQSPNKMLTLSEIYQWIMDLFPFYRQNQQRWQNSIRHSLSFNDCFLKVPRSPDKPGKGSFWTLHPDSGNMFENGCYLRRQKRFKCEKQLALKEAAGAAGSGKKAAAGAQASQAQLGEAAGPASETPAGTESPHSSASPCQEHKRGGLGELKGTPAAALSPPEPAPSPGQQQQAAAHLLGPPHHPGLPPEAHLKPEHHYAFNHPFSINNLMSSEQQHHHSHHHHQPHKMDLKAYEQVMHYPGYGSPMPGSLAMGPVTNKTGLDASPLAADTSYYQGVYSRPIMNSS
Sequence of CCAAT/enhancer-binding protein beta (Homo sapiens) (P17676 whole entry, looked up): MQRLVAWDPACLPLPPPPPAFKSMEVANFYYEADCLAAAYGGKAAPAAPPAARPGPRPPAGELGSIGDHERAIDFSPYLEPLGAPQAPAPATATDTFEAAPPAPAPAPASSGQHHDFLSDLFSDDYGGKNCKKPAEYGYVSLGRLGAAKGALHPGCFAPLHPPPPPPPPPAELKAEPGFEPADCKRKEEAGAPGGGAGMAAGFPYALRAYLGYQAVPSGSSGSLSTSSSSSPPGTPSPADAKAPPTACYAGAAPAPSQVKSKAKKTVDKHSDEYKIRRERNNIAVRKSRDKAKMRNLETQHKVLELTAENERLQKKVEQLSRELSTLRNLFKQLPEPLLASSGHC
Sequence of Retinoic acid receptor alpha (Homo sapiens) (P10276 whole entry, looked up): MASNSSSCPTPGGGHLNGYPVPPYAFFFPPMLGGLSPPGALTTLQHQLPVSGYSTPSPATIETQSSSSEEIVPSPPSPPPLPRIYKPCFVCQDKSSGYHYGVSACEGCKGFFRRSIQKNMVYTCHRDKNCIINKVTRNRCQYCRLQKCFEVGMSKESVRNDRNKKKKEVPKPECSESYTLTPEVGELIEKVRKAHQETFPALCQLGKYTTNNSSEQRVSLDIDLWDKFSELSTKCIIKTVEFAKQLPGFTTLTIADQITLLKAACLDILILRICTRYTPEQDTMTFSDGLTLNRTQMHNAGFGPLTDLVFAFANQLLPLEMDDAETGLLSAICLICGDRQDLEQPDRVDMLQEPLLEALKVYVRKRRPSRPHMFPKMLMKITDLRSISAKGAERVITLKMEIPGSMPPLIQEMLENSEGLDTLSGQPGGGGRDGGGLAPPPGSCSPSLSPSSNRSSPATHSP
Sequence of Aryl hydrocarbon receptor (Homo sapiens) (P35869 whole entry, looked up): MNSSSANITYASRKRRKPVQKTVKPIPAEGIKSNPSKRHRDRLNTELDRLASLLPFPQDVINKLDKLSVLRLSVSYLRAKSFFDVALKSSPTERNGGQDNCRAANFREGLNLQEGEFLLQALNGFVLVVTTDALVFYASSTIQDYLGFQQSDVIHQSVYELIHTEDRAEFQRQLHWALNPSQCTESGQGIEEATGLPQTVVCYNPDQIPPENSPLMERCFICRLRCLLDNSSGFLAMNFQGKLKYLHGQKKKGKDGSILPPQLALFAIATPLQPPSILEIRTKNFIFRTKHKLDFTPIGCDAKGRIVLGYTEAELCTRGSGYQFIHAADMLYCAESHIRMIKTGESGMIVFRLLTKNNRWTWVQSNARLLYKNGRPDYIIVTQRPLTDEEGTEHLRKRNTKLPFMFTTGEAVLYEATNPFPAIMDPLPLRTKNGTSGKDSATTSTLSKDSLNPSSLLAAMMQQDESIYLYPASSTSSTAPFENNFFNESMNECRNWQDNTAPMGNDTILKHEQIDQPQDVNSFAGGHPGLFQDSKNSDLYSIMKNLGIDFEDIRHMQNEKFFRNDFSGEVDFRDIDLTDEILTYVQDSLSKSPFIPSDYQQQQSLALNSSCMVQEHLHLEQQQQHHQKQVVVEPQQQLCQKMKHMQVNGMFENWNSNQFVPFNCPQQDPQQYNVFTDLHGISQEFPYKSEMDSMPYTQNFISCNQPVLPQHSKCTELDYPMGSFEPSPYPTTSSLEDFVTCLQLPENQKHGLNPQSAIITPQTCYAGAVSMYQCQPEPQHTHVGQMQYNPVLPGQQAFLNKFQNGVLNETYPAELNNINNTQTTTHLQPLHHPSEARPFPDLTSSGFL
Sequence of Transcription factor E2F1 (Homo sapiens) (Q01094 whole entry, looked up): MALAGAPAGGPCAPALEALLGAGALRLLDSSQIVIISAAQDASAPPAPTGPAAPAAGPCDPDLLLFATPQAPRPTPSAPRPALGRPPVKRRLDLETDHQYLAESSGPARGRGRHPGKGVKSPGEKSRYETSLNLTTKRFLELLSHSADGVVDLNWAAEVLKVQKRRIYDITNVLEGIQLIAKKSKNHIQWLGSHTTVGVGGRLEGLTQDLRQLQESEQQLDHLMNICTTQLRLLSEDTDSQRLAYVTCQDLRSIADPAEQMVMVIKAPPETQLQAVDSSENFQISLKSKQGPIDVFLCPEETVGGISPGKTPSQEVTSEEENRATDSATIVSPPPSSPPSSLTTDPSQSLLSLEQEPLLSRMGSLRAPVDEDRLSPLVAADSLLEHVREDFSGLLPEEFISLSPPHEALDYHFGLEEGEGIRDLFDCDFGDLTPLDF

In the case of `Nc1ccc(N=Nc2ccccc2)cc1`, the result in assay [1], in [2], in assay [3], in assay [4], in assay [6] and in [8] was inactive. For the same compound, the result in assay [9], in [11], in assay [13], in assay [15], in assay [16] and in [17] was inactive. The compound was classed as inactive in assay [18] and in assay [19]. Besides, the AC50 was 25.4 µM (active) in assay [5]; 59.4 µM (active) in assay [7]; 100 µM (active) in [10]; 50.6 µM (active) in assay [12]; 27 µM (active) in assay [14].
Turning to `COP(=S)(OC)SCN1C(=O)c2ccccc2C1=O`, the call in assay [1], in [2], in assay [3], in [4], in assay [5] and in [6] was inactive. Besides, the outcome in [20], in assay [7], in [9], in assay [10], in assay [11] and in [12] was inactive. The result in assay [13], in assay [15], in assay [16], in assay [17], in [18] and in assay [19] was inactive.
Regarding `CN(C)c1ccc(C(=O)c2ccc(N(C)C)cc2)cc1`, the compound was classed as inactive in [1], in [2], in assay [3], in [4], in assay [20] and in [7]. The compound was classed as inactive in assay [8], in [9], in assay [10], in assay [11], in assay [12] and in [13]. Further, the outcome in assay [15], in [16], in assay [17], in [18] and in [19] was inactive. Further, the AC50 in assay [5] is 65.5 µM (active).
Regarding `ClC1=C(Cl)C2(Cl)C3C(Cl)C=CC3C1(Cl)C2(Cl)Cl` (configuration not stated), the compound was called inactive in [1], in assay [2], in assay [5], in assay [7], in assay [8] and in [9]. Moreover, the outcome in assay [10], in assay [11], in [13], in assay [15], in assay [16] and in assay [17] was inactive. In addition, the call in assay [18] and in [19] was inactive. The concentration at half-maximal activity (AC50) is 100 µM (active) in assay [3]; 40.1 µM (active) in assay [4]; 154 µM (active) in assay [6]; 132 µM (active) in assay [12]; 24.4 µM (active) in [14].
Consider `CCCCCOC(=O)c1ccccc1C(=O)OCCCCC`, for which the compound was called inactive in assay [1], in [2], in assay [3], in assay [5], in assay [7] and in [9]. The result in [10], in assay [11], in [12], in assay [13], in assay [14] and in assay [15] was inactive. In addition, the compound was classed as inactive in [16], in [17], in assay [18] and in assay [19]. Further, the figures for the AC50 in assay [4] and in assay [6] were 150 µM (active) and 77.2 µM (active), respectively.
Take `[O-][Cl+]O`: the result in assay [1], in [3], in assay [4], in assay [5], in assay [6] and in assay [20] was inactive. The compound was called inactive in assay [7], in assay [8], in [9], in assay [10], in [11] and in assay [12]. Further, the compound was called inactive in assay [13], in [14], in assay [15], in assay [16], in [17] and in [18]. Further, in [19], the result was inactive.
Turning to `Oc1ccccc1Cl`, the compound was called inactive in assay [1], in assay [2], in assay [3], in assay [4], in [5] and in assay [7]. Also, the compound was called inactive in [9], in [10], in assay [11], in [12], in assay [13] and in assay [15]. Moreover, the result in assay [16], in assay [17], in assay [18] and in assay [19] was inactive.

What is called AC50 is the concentration at which the activity in the assay is half-maximal.

The values above are taken from PubChem BioAssay (EPA / NIEHS).
